Abeta rescue: A-beta toxicity reversal in yeast. yeast expressing A-beta42, growth rescue, OD600, 48 h; response scale: 0% DMSO, 100% iron-clioquinol control. Potency, µM (titrated, usually from 46.1 µM), usual class: activators. 410,000 compounds, 0.063% hits; further: potency means the concentration at half of the fitted maximal effect; nearly all actives have a fitted effect of over 55% in size
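Yeast growth medium received pinned compounds, then yeast cells expressing toxic A-beta were added; plates incubated at 30 C for 48 hr. Growth read as absorbance at 600 nm, normalized to DMSO and equimolar FeCl3 plus clioquinol controls.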
TDP-43 yeast inh: rescues yeast growth from TDP-43 toxicity | 410,000 compounds, 1.8% hits | AID 652104 | Potency, µM (series often up to 46.1 µM), for the others: at the top dose growth rescue (activation), usual class: activators | TDP-43 expressing yeast growth rescue, BacTiter-Glo, 24 h; further: potency means the concentration at half of the fitted maximal effect; % of control where 0% means no effect; nearly all actives have a fitted effect of over 50% in size
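Galactose-induced TDP-43 yeast, OD600=0.02, compound pinned; 24 hr, 30 deg C; BacTiter-Glo luminescence for growth. Inhibitors of TDP-43 toxicity read as activators.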
aSyn rescue: rescues yeast growth from alpha-synuclein toxicity | Yeast expressing alpha-synuclein, growth rescue, BacTiter-Glo, 24 h | Potency, µM (doses to about 46.1 µM), inactives show top-dose growth rescue (activation), hits mostly activators | 370,000 compounds, 0.14% hits | AID 652106; further: potency means the concentration at half of the fitted maximal effect; % of control where 0% means no effect; nearly all actives have a fitted effect of over 65% in size
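Screening used galactose-induced yeast with toxic alpha-synuclein levels, exposed to compound for 24 hr at 30 deg C. Cell growth, read with BacTiter-Glo luminescence, gave the measured signal.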
IDH1 R132H inh: blocks human mutant IDH1 R132H enzyme; Potency, µM (top dose mostly 76.6 µM), for the others: at the highest dose activity change, negative = inhibition, most hits filed as inhibitors; 390,000 compounds, 0.093% hits; IDH1-R132H enzyme, NADPH consumption, diaphorase/resazurin fluorescence; AID 602179; further: potency means the concentration at half of the fitted maximal effect; on the % scale 0 is the no-effect control and ±100 the full control effect; nearly all actives have a fitted effect of over 65% in size
Target sequence (O75874 whole entry R132H, stated change not applied): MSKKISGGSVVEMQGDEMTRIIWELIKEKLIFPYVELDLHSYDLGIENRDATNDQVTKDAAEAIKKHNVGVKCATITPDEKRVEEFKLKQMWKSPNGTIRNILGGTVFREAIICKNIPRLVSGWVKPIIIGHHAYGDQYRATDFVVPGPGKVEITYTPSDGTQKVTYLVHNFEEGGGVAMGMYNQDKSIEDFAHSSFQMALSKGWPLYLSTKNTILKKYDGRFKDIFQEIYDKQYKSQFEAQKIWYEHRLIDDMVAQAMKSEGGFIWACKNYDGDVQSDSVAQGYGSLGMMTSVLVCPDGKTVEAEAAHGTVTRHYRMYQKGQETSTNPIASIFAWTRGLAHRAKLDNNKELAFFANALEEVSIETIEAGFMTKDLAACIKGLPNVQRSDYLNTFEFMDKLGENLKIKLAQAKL
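IDH1-R132H (0.5 ug/mL dispensed) in pH 7.5 Tris buffer was preincubated 30 min with compound, then given a substrate mix of 0.016 mM NADPH and 2 mM alpha-KG for 80 min at room temperature; remaining NADPH was read by diaphorase/resazurin fluorescence.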
FUS yeast rescue: FUS proteinopathy suppression in yeast | S. cerevisiae FUS-expressing, growth rescue, OD600, 24 h | Potency, µM (titrated, usually from 76.6 µM), actives largely listed as activators | 390,000 compounds, 0.24% hits | AID 1347120;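 further: potency means the concentration at half of the fitted maximal effect; plate controls were DMSO vehicle for no effect and reference control for full effect; nearly all actives have a fitted effect of over 55% in size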
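Cultures pregrown in 2.5% raffinose medium are shifted to minimal medium containing 2% galactose to express toxic FUS. Compounds are tested at several concentrations. After 24hr at 30C, growth is quantified at 600 nm absorbance.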
LDHA inh: inhibitors of human lactate dehydrogenase A; activity change, % (values are at about 110 or 230 µM); P00338; AID 1347041; purified LDHA, NADH/diaphorase-resazurin fluorescence; stronger effect = lower value; 480,000 compounds, 0.15% hits; in the data active means activity change below about -30%; inconclusive means mostly about -25% to -30%;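 further: plate controls were DMSO wells for no effect and wells without enzyme for full effect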
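Human LDH5 at 2 nM final in Tris HCl pH 7.4 with 0.06 mM NADH and 0.2 mM pyruvate, reacted 5 minutes at room temperature. Remaining NADH coupled via diaphorase/resazurin; resorufin fluorescence read at 0 and 20 minutes, normalized to enzyme-free and DMSO wells.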
* hit, by the source's call; [ ] = another dose, or the depositor's remark. In the library only some 2% were active in any assay of this set; here they are far more common. Unless noted, the call rests on the fitted dose curve; in most records, active means well fitted curve in the direction sought with a large enough effect; inconclusive means small, poorly fitted or top-dose-only effect, or another doubt; inactive means no such curve, though single readings can be large; an effect the other way counts as inactive or inconclusive.

Results for Cc1ccc(Cc2cnc(N3C(=N)SC(C)C3=O)s2)cc1 (configuration not stated) ?
Abeta rescue: inactive; TDP-43 yeast inh: inconclusive; aSyn rescue: 19%; IDH1 R132H inh: 21%; FUS yeast rescue: inactive; LDHA inh: -8

What do the screens show for `COc1ccc([C@H]2CC(=O)C=C(c3cccc(C(C)C)c3)C2)cc1`?
Abeta rescue: inactive; TDP-43 yeast inh: 12%; aSyn rescue: -4%; IDH1 R132H inh: 5%; FUS yeast rescue: inactive; LDHA inh: 2

What do the screens show for `Cc1c(C(=O)N2CCN(S(C)(=O)=O)CC2)oc2ccccc12`?
Abeta rescue: inactive; TDP-43 yeast inh: -14%; aSyn rescue: -8%; IDH1 R132H inh: 4%; FUS yeast rescue: inactive; LDHA inh: -4

How did Cc1cccc(-c2nc(C#N)c(N3CCN(Cc4ccccc4)CC3)o2)c1 do in these assays?
LDHA inh: 0

How did N#Cc1ncc(Cc2ccccc2)nc1C#N do in these assays?
Abeta rescue: inactive; TDP-43 yeast inh: 14µM*; aSyn rescue: 12%; IDH1 R132H inh: 6%; FUS yeast rescue: inactive; LDHA inh: 5

How did CCCN(Cc1ccccc1)C(=S)Nc1ccc(F)cc1 do in these assays?
Abeta rescue: inactive; TDP-43 yeast inh: 18µM*; aSyn rescue: -3%; IDH1 R132H inh: -4%; FUS yeast rescue: inactive; LDHA inh: -8

Results for O=C(Nc1ccccc1Oc1ccccc1)c1ccccc1F ?
Abeta rescue: inactive; TDP-43 yeast inh: 13µM*; aSyn rescue: -8%; IDH1 R132H inh: 8%; FUS yeast rescue: inactive; LDHA inh: -4

What do the screens show for `O=c1oc2ccc(Br)cc2cc1-c1nc(-c2ccccc2)cs1`?
LDHA inh: -1

Results for O=C(NCCCCc1ccccc1)c1cc(=O)c2ccccc2o1 ?
LDHA inh: -17

How did O=C(CS(=O)(=O)c1nc(-c2ccc(Cl)cc2)cn1-c1ccccc1)Nc1ccc(F)cc1F do in these assays?
Abeta rescue: inactive; TDP-43 yeast inh: 14µM*; IDH1 R132H inh: 10%; FUS yeast rescue: inconclusive; LDHA inh: -7

How did COc1ccc(N2C(=O)C(C)CS2(=O)=O)cc1S(=O)(=O)Nc1ccc(Cl)cc1 (configuration not stated) do in these assays?
LDHA inh: -3

Results for COc1ccc(CNC(=O)COc2cc(O)c3c(c2)OC(C)(C)CC3=O)cc1 ?
Abeta rescue: inactive; TDP-43 yeast inh: 11µM*; aSyn rescue: 7%; IDH1 R132H inh: -10%; FUS yeast rescue: inactive; LDHA inh: 1

How did Cc1ccc(CNC(=O)c2sc3nc4n(c(=O)c3c2C)CCCCC4)cc1 do in these assays?
Abeta rescue: inactive; TDP-43 yeast inh: 25µM*; IDH1 R132H inh: 1%; FUS yeast rescue: inactive; LDHA inh: -6

How did CC(=O)Nc1ccc(C(=O)CSc2ccc(Cl)cc2)cc1 do in these assays?
LDHA inh: 7

What do the screens show for `O=C(c1cccc(S(=O)(=O)N2CCCCC2)c1)N1CCc2ccccc21`?
Abeta rescue: inactive; TDP-43 yeast inh: -7%; aSyn rescue: 4%; IDH1 R132H inh: 10%; FUS yeast rescue: 2.8µM*; LDHA inh: 0

Results for COc1cccc(C(=O)NCc2ccc(C)cc2)c1 ?
LDHA inh: 0

How did CC(C)NC(=O)NCc1c(-n2cccc2)sc2c1CCN(C)C2 do in these assays?
LDHA inh: 1

What do the screens show for `CCC1CCc2c(sc(NC(=O)C3CC3)c2C#N)C1` (configuration not stated)?
LDHA inh: 6

Results for N#CC1=C(N)Oc2c(ccc3cccnc23)C1c1cccnc1 (configuration not stated) ?
Abeta rescue: inactive; TDP-43 yeast inh: 5%; aSyn rescue: -6%; IDH1 R132H inh: 2%; FUS yeast rescue: inactive; LDHA inh: 3

Results for COc1cccc(Nc2ncccc2C(=O)Nc2ccccc2)c1 ?
Abeta rescue: inactive; TDP-43 yeast inh: 22µM*; aSyn rescue: -5%; IDH1 R132H inh: -1%; FUS yeast rescue: inactive; LDHA inh: -6

Results for Nc1ccc(C2CCCc3nonc32)c2nonc12 (configuration not stated) ?
Abeta rescue: inactive; TDP-43 yeast inh: 22µM*; aSyn rescue: 1%; IDH1 R132H inh: 5%; FUS yeast rescue: inactive; LDHA inh: 3

Results for Fc1ccc(NC(=S)Nc2nccs2)cc1 ?
Abeta rescue: inconclusive; TDP-43 yeast inh: 22µM*; aSyn rescue: -12%; IDH1 R132H inh: 3%; FUS yeast rescue: inactive; LDHA inh: -2

What do the screens show for `O=C(O)CN1C(=O)/C(=C\c2cccc(OCc3ccc(Cl)cc3)c2)SC1=S`?
Abeta rescue: inconclusive; TDP-43 yeast inh: inconclusive; aSyn rescue: 14%; IDH1 R132H inh: -9%; FUS yeast rescue: inactive; LDHA inh: -18

How did COc1cccc(/C=C2\Oc3cc(OS(C)(=O)=O)ccc3C2=O)c1 do in these assays?
LDHA inh: 5

How did CC(C)(C)Sc1ccc(/C=N/O)cc1[N+](=O)[O-] do in these assays?
Abeta rescue: inactive; TDP-43 yeast inh: 16µM*; aSyn rescue: 9%; IDH1 R132H inh: 7%; FUS yeast rescue: inactive; LDHA inh: 3

How did CCOC(=O)CNC(c1ccccc1)c1cc(Br)ccc1NC(=O)CCN1CCOCC1 (configuration not stated) do in these assays?
Abeta rescue: inactive; TDP-43 yeast inh: 22µM*; aSyn rescue: -7%; IDH1 R132H inh: 7%; FUS yeast rescue: inactive; LDHA inh: -15

Results for O=C(CCSCc1cccc(Cl)c1)NCc1ccc(F)cc1Cl ?
Abeta rescue: inconclusive; TDP-43 yeast inh: 22µM*; IDH1 R132H inh: 20%; FUS yeast rescue: inactive; LDHA inh: -2

How did CNS(=O)(=O)c1ccc(Oc2ccc3ccc(=O)oc3c2)c([N+](=O)[O-])c1 do in these assays?
LDHA inh: -2

What do the screens show for `CC(=O)N1CCc2c(sc3c2c(=O)n(Cc2ccccc2)c(=O)n3Cc2cc(C)ccc2C)C1`?
Abeta rescue: inactive; TDP-43 yeast inh: 16%; IDH1 R132H inh: inconclusive; FUS yeast rescue: inactive; LDHA inh: -2

What do the screens show for `Cc1cccc2sc(NC(=O)Cn3cccc3)nc12`?
Abeta rescue: 11µM*; TDP-43 yeast inh: 7%; aSyn rescue: 18%; IDH1 R132H inh: 17%; FUS yeast rescue: inactive; LDHA inh: 4

Assay outcomes as filed in PubChem.
